SMARCA2 act: SMARCA2 (BRM) function activators, primary screen, cell-based, luminescence, high throughput | MG213 cells, MMTV-luciferase reporter, dexamethasone, overnight | activation, % at 9.1 µM | hit rate 1% among 370,000; in the data active = activation above about 7.8%
ssDAF12 agonist: S. stercoralis DAF-12 nuclear receptor activators, primary screen, cell-based, luminescence, HEK293, GRIP1 co-expression, lit1-tk-luc | HEK293 ssDAF-12/GRIP1 lit1-tk-luc reporter; % of 3 µM dafachronic acid response | activation, % at 6.8 µM | hit rate 1% among 370,000 | AID 652126, 2013;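 active = activation above the mean over all tested compounds plus 3 SD, cut at about 0.9% in these data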
hgDAF-12 ag: H. glycines DAF-12 receptor agonists, primary screen, cell-based, luminescence, HEK293, GAL4 fusion, UAS-luciferase. Nuclear hormone receptor DAF-12 (Heterodera glycines), GAL4 fusion. HEK293 GAL4-hgDAF12 UAS-luciferase reporter, agonist luminescence; normalized to butyrate control. activation, % at 6.8 µM. hit rate 1.8% among 370,000;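 active = activation above a cutoff set at the mean of all screened compounds plus 3 SD, cut at about 10% in these data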
DAX1 inh-1: DAX1 (NR0B1) inhibitors on StAR promoter, primary screen, cell-based, luminescence, SF-1 (NR5A1), full-length DAX-1 | HEK293T StAR-luciferase reporter, SF-1/DAX-1 repression relief | inhibition, % at 6.8 µM | hit rate 1.1% among 370,000 | AID 652010, 2013;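 active = inhibition above the mean over all tested compounds plus 3 SD, cut at about 3.6% in these data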;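 note: higher inhibition means more luminescence from relief of DAX-1 repression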
hcDAF12 agonist: H. contortus DAF-12 nuclear receptor activators, primary screen, cell-based, luminescence, HEK293, lit1-tk-luc reporter. HEK293 hcDAF-12 lit1-tk-luc reporter; 0% DMSO, 100% Δ7-dafachronic acid. AID 652067, 2013. activation, % at 6.8 µM. hit rate 1.4% among 370,000;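 active = activation above the mean of all tested compounds plus 3 SD, cut at about 5.5% in these data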
DAX1 inh-2: DAX1 (NR0B1) inhibitors, primary screen, cell-based, HEK293, Gal4-DAX1, luciferase luminescence | Nuclear receptor subfamily 0 group B member 1 (Homo sapiens), P51843 | HEK293 Gal4-DAX1 luciferase reporter | hit rate 0.99% among 340,000 | AID 504766, 2011 | inhibition, % at 6.75 µM;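 active = inhibition above the mean over all tested compounds plus 3 SD, cut at about 4.2% in these data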;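 note: inhibition shows as a rise in luminescence from relieved DAX1 repression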
Target sequence (P51843 207-470 limits assumed): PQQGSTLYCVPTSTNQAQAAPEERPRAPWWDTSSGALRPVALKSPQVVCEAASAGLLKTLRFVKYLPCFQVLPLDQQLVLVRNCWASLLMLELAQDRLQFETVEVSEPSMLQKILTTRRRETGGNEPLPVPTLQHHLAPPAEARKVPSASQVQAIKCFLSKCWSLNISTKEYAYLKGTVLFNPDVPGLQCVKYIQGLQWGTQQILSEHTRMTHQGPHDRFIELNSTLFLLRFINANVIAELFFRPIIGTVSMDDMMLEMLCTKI
DAX1 conf: DAX1 (NR0B1) inhibitors relieving SF-1 repression, confirmation, cell-based, luminescence, HEK293T, full-length DAX-1, SF-1 activated StAR promoter. hit rate 87% among 2,400. shares compounds with DAX1 inh-1. AID 652134, 2013. inhibition, % at 6.8 µM. HEK293T StAR-promoter luciferase reporter, SF-1/DAX-1 repression;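 active = inhibition above the average of every tested compound plus 3 SD, cut at about 3.8% in these data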
SF1 AF2mut Luc: StAR reporter signal changes without DAX1, counter-screen for DAX1 inhibitor project, cell-based, luminescence, AF-2 mutant SF-1, transactivation; inhibition, % at 6.8 µM; HEK293 StAR-luciferase, SF-1 AF2 mutant; AID 652136, 2013; hit rate 78% among 2,400; shares compounds with DAX1 inh-1;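 active = inhibition above the mean of all tested compounds plus 3 SD, cut at about 3% in these data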
Each line names hits and unclear results; the compound was inactive in the other large screens (follow-up assays come after a bar, where shown). In the library only some 4.8% were active in any assay of this set; here they are far more common.

Cc1[nH]c2ccc(C(=O)NC3CCC(C)CC3)cc2c1C (stereo not drawn)	hgDAF-12 ag 13, DAX1 inh-1 5.4 | DAX1 conf 6.8 | SF1 AF2mut Luc 3.3
O=C(O)c1cccc(N/N=C/c2cn(-c3ccccc3)nc2-c2cccs2)c1	DAX1 inh-1 6.4 | DAX1 conf 18 | SF1 AF2mut Luc 9.2
COc1ccc(NC(=O)c2noc3c2CCC3)cc1	hgDAF-12 ag 13, DAX1 inh-1 4.9 | DAX1 conf 13 | SF1 AF2mut Luc 6.0
Cc1ccccc1/C=N/Nc1ncnc2nc[nH]c12	none
CSc1ccc(C2C(C(=O)c3ccco3)=C(O)C(=O)N2c2nnc(SC)s2)cc1 (stereo not drawn)	hgDAF-12 ag 12, DAX1 inh-1 6.4 | DAX1 conf inactive | SF1 AF2mut Luc 3.1
Cc1ccc(S(=O)(=O)NCC2CN(S(=O)(=O)c3ccc(C)cc3)c3ccccc3C(=O)N2c2ccc(F)cc2)cc1 (stereo not drawn)	none (no result: SMARCA2 act, DAX1 inh-1, DAX1 inh-2)
Clc1ccc(CN2CCN(c3ncc(Cc4ccccc4)cn3)CC2)c(Cl)c1	none (no result: DAX1 inh-2)
O=C(Nc1ccc(F)cc1Cl)c1ccc2c(=O)n3c(nc2c1)CCC3	hgDAF-12 ag 10, DAX1 inh-1 8.8, hcDAF12 agonist 6.5 | DAX1 conf 8.6 | SF1 AF2mut Luc 5.7
CC1CCCN(c2ccc3nc4ccccc4c(=O)n3n2)C1 (stereo not drawn)	hgDAF-12 ag 11, DAX1 inh-1 4.7 | DAX1 conf 7.8 | SF1 AF2mut Luc 3.5
O=C(Oc1c(CN2CCOCC2)cc(Cl)c2cccnc12)c1ccc(F)cc1	none
CC(C)OC(=O)c1ccc2ccc(-c3ccccc3)nc2c1	DAX1 inh-1 8.4 (no result: DAX1 inh-2) | DAX1 conf 15 | SF1 AF2mut Luc 7.3
O=C(Cc1nnc(NC(=O)Nc2ccccc2)s1)Nc1ccccc1	none (no result: DAX1 inh-2)
Cc1ccc2nc(-c3ccccc3)c(Cc3ccccc3C(F)(F)F)n2c1	DAX1 inh-1 4.7 (no result: DAX1 inh-2) | DAX1 conf 3.8 | SF1 AF2mut Luc 3.8
O=C(NCc1ccncc1)c1ccc2nc(Cc3ccccc3F)oc2c1	none
Cc1ccccc1-c1ccc2c(c1)[C@@H]1C[C@H]3[C@@H](CN1CC2)[C@H](C)OC(C1CCCCC1)N3C (stereo partly drawn)	none (no result: DAX1 inh-2)
CC(C)c1ccc(NC(=O)c2ccc3snnc3c2)cc1	hgDAF-12 ag 12, DAX1 inh-1 5.0 | DAX1 conf inactive | SF1 AF2mut Luc inactive
Cc1ccc2sc(-c3ccc(NC(=O)/C=C\C(=O)O)cc3)nc2c1	hgDAF-12 ag 12, DAX1 inh-1 5.3, hcDAF12 agonist 6.2 | DAX1 conf 9.9 | SF1 AF2mut Luc 6.5
COc1cccc(/C=C/C(=O)NNC(=O)c2ccccc2)c1OC	DAX1 inh-1 5.2 | DAX1 conf 5.1 | SF1 AF2mut Luc inactive
CCOc1cccc(C2C(C(=O)c3ccc(C)o3)=C(O)C(=O)N2c2nnc(C)s2)c1 (stereo not drawn)	DAX1 inh-1 6.5 | DAX1 conf 6.0 | SF1 AF2mut Luc 3.8
Cc1nn2c(=O)cc(COC(=O)c3c(F)cccc3Cl)nc2s1	DAX1 inh-1 8.6 | DAX1 conf 6.4 | SF1 AF2mut Luc 6.2
C=CCN=C1NC(c2cccc(Cl)c2)C(C(=O)OC)=C(C)N1Cc1ccc(C(F)(F)F)cc1 (stereo not drawn)	none (no result: DAX1 inh-2)
O=C(N[C@H](C(=O)N1CCC[C@H]1C(=O)NC1CCCC1)C1CCCCC1)c1ccco1	none (no result: DAX1 inh-2)
CC(C)(C)c1ccc(-c2nnc(SCC(=O)NCC3CCCO3)n2N)cc1 (stereo not drawn)	DAX1 inh-1 6.5 | DAX1 conf inactive | SF1 AF2mut Luc inactive
CN(C(=O)CSc1nc2ccccc2o1)C1CCCCC1	hgDAF-12 ag 13.1, DAX1 inh-1 9.0 | DAX1 conf 7.2 | SF1 AF2mut Luc 5.9
Cc1ccc(C)n1-c1ccc(-c2ccn[nH]2)cc1	none
CCCCOc1ccc(-c2nnc(-c3ccncc3)o2)cc1	none
CC(C)NC(=O)N[C@H]1C[C@@H]2O[C@H](CO)CC[C@@H]2O[C@@H]1CCc1ccc(-c2ccc(F)cc2)cc1	none (no result: DAX1 inh-2)
CCCCNC(=O)CSc1nc(CCC)nc2ccccc12	none
COC(=O)C1=C(C)N(Cc2cccc(C(F)(F)F)c2)C(=NCc2ccc3c(c2)OCO3)NC1c1ccccc1C(F)(F)F (stereo not drawn)	none (no result: DAX1 inh-2)
C=Cc1ccc(C(=O)Nc2nnc(-c3cccnc3)s2)cc1	none (no result: DAX1 inh-2)
CC(C)(C)OC(=O)N1CCC(N[C@@H](Cc2ccccc2)C(=O)NCC(c2ccccc2)c2ccccc2)(C(=O)NC2CCCCC2)CC1	none (no result: SMARCA2 act, DAX1 inh-1, DAX1 inh-2)
COC(=O)c1sccc1NC(=O)Nc1ccc(C)cc1	ssDAF12 agonist 1.4, hgDAF-12 ag 13, DAX1 inh-1 8.5, hcDAF12 agonist 5.9 | DAX1 conf 4.6 | SF1 AF2mut Luc inactive
CCc1ccc(C(=O)Nc2nc(C)cs2)s1	hgDAF-12 ag 11, DAX1 inh-1 16 | DAX1 conf 9.9 | SF1 AF2mut Luc 6.1
CCOCC(=O)Nc1c(C(=O)Nc2ccc3c(c2)OCCO3)oc2ccccc12	DAX1 inh-1 7.0 | DAX1 conf 6.3 | SF1 AF2mut Luc 3.1
COc1ccc(-c2cc3nc4n(c(=O)c3s2)CCC4)cc1	DAX1 inh-1 6.6 | DAX1 conf 7.3 | SF1 AF2mut Luc inactive
CC(C)CN1C(=O)[C@]2(CC(=O)N(C)C2c2ccccc2)c2cc(-n3cc(CCc4ccccc4)nn3)ccc21 (stereo partly drawn)	none (no result: DAX1 inh-2)
Cc1cc(=O)oc2cc(OCCCC[n+]3ccccc3)ccc12	none
CCOc1cc(N2CCC(O)CC2)ccc1Nc1ncc2c(n1)N(C)c1ccccc1C(=O)N2C	DAX1 inh-1 5.9 (no result: DAX1 inh-2) | DAX1 conf inactive | SF1 AF2mut Luc inactive
COCCN(C(=S)Nc1ccccc1C)C(C)c1ccco1 (stereo not drawn)	none
Cc1ccc(C(=O)NCCN2C(=O)C3C4C=CC(C4)C3C2=O)cc1 (stereo not drawn)	none (no result: DAX1 inh-2)
CC(C)Oc1ccc(C(=O)Nc2nnc(SCC(=O)N3CCOCC3)s2)cc1	hgDAF-12 ag 11, DAX1 inh-1 5.2 | DAX1 conf 8.7 | SF1 AF2mut Luc inactive
Cc1ccc(C)c(NC(=O)c2ccc(CS(=O)(=O)Cc3ccccc3C)o2)c1	none (no result: DAX1 inh-2)
CCc1ccc(NC(=O)c2cc(-c3cccs3)on2)cc1	none
Cc1cc(C)nc(N(C#N)C(C)C(=O)N(C)C)n1 (stereo not drawn)	none

Screens as filed in PubChem.
